Test systems include HCT-15 colon; SNB-19 CNS; U251 CNS; PC-3 prostate; UACC-62 melanoma; LOX IMVI melanoma; SK-MEL-28 melanoma; SK-MEL-2 melanoma; EKVX NSCLC; SN12C renal; UO-31 renal; TK-10 renal; ACHN renal; CAKI-1 renal; CCRF-CEM leukemia; MOLT-4 leukemia; SK-MEL-5 melanoma; A498 renal.
What all share (assay): NCI-60 one-dose screen, 48 h (100 = growth as untreated, 0 = no growth, -100 = all killed)
Common to all, as to conditions: 10 µM unless noted

Experimental findings from PubChem BioAssay (NCI) are described below.

Molecules are shown by their SMILES. About 83,000 compounds went through this panel and 20% of them were active in at least one assay; those are over-represented in the sample as a whole.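 Each cell line was grown in a 96-well plate and treated with one concentration of compound for 48 hours. Values below 10 were considered active.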 Values without a mark were called inactive. The source made the active and inactive calls.

Consider `CN1C(=O)N(C)C2C1NN=c1s/c(=C\c3cccnc3)c(=O)n12` (configuration not stated), for which the growth in the test with HCT-15 colon is 42.2%; in the test with SNB-19 CNS it was 81.4%; in the test with U251 CNS, 90.2%; with PC-3 prostate, 65.9%; in the test on UACC-62 melanoma, 68.6%; in the test with LOX IMVI melanoma it was 80.1%. Further, the growth in the test on SK-MEL-28 melanoma was 81.5%; with SK-MEL-2 melanoma it was 97.3%; in the test on EKVX NSCLC it was 89.6%; in the test on SN12C renal, 93.5%; in the test on UO-31 renal, 66.5%; in the test with TK-10 renal, 109%. The growth is 92.3% with ACHN renal, 57.6% with CAKI-1 renal, 79.8% with CCRF-CEM leukemia and 88.7% in the test with MOLT-4 leukemia.

As to `O=C1Nc2ccc(Cl)cc2C12Nc1cc(Cl)ccc1S2` (configuration not stated), the growth is 87% in the test with HCT-15 colon; 94.8% in the test on SNB-19 CNS; 85.8% in the test on U251 CNS; 51.8% in the test on PC-3 prostate; 70.9% with SK-MEL-5 melanoma; 71.5% in the test on UACC-62 melanoma. The growth was 77.9% in the test on LOX IMVI melanoma; 110% in the test with SK-MEL-28 melanoma; 105% with SK-MEL-2 melanoma; 73.3% with EKVX NSCLC; 90.1% with SN12C renal; 57.4% with UO-31 renal. The growth is 111% in the test on TK-10 renal; 104% with ACHN renal; 112% in the test with CAKI-1 renal; 118% with A498 renal; 97.3% in the test with CCRF-CEM leukemia; 38.3% in the test on MOLT-4 leukemia.

For the molecule `Fc1ccc(Nc2ncnc3ccc(-c4cnc5[nH]ccc5c4)cc23)cc1Cl`, the growth in the test with HCT-15 colon was 31.1%; in the test on SNB-19 CNS it was 40.7%; in the test with U251 CNS it was -68.2% (active); in the test on PC-3 prostate, 27.5%; with SK-MEL-5 melanoma it was 21%; in the test with UACC-62 melanoma, 44.8%. For the same molecule, the growth with SK-MEL-28 melanoma was 57.4%; with SK-MEL-2 melanoma, 29.9%; in the test with EKVX NSCLC, 14.8%; in the test with SN12C renal, -14.2% (active); with UO-31 renal it was -73.8% (active); with ACHN renal, -66.7% (active). Further, the figures for the growth in the test with A498 renal, in the test on CCRF-CEM leukemia and in the test with MOLT-4 leukemia were 77.4%, 40% and 45.6%, respectively.

For the molecule `COc1ccc(C(=O)c2cc(OC)c(OC)c(OC)c2OC)cc1O`, the growth is 30.2% with HCT-15 colon; 40.6% with SNB-19 CNS; 33.4% in the test with U251 CNS; 68.4% in the test on PC-3 prostate; 2.02% (active) in the test with SK-MEL-5 melanoma; 40.3% in the test on UACC-62 melanoma. The growth is 38.7% in the test on LOX IMVI melanoma; 45.6% in the test on SK-MEL-28 melanoma; 93.8% with EKVX NSCLC; 40.5% with SN12C renal; 56.5% in the test on UO-31 renal; 95.9% in the test on TK-10 renal. Besides, the growth in the test with ACHN renal was 54.5%; in the test on CAKI-1 renal, 55.4%; in the test on A498 renal it was 67.7%; with MOLT-4 leukemia, 44.2%.

Consider `CC(C)(C)OC(=O)NC(CSCc1ccccc1)C(=O)ON1C(=O)CCC1=O` (configuration not stated), for which the growth was 103% in the test with HCT-15 colon; 106% in the test with SNB-19 CNS; 105% in the test on U251 CNS; 91.3% with PC-3 prostate; 114% in the test on SK-MEL-5 melanoma; 112% in the test on UACC-62 melanoma. Moreover, the growth with LOX IMVI melanoma was 104%; with SK-MEL-28 melanoma, 120%; in the test on EKVX NSCLC, 113%; in the test on SN12C renal it was 107%; with UO-31 renal, 90.8%; with TK-10 renal, 119%. Also, the growth in the test with ACHN renal was 101%; with CAKI-1 renal, 112%; in the test on A498 renal, 110%; in the test on CCRF-CEM leukemia, 96.7%; with MOLT-4 leukemia, 97%.

With `COc1ccc(NC(=O)CSc2nc(-c3ccc(OC)c(OC)c3)cc(-c3cc(OC)c(OC)c(OC)c3)n2)cc1`, the growth was 100% in the test on HCT-15 colon; 91.3% in the test with SNB-19 CNS; 105% in the test on U251 CNS; 88.6% in the test with PC-3 prostate; 88.7% in the test on SK-MEL-5 melanoma; 92.2% in the test on UACC-62 melanoma. The growth was 97.1% with LOX IMVI melanoma; 108% in the test with SK-MEL-28 melanoma; 89% in the test on SK-MEL-2 melanoma; 108% in the test on EKVX NSCLC; 93.9% in the test with SN12C renal; 35.4% with UO-31 renal. In addition, the growth with TK-10 renal is 96.8%; in the test with CAKI-1 renal, 83.8%; in the test on CCRF-CEM leukemia, 101%; in the test with MOLT-4 leukemia, 84.8%.

For `COc1ccc2c(c1)cn1c3ccc(OC)cc3[nH]c(=O)c21`, the growth with HCT-15 colon was -84.4% (active); in the test on SNB-19 CNS, 12.3%; in the test with U251 CNS it was -90.3% (active); with PC-3 prostate, -72.7% (active); in the test on SK-MEL-5 melanoma, 4.14% (active); in the test with UACC-62 melanoma, 29.9%. Further, the growth with SK-MEL-28 melanoma was 61%; in the test with SK-MEL-2 melanoma, -50.3% (active); in the test on EKVX NSCLC, 48.5%; in the test with SN12C renal, -11.8% (active); with UO-31 renal it was -74.8% (active); in the test on TK-10 renal, -89.6% (active). Further, the growth is -98.3% (active) in the test on ACHN renal, 41.2% with A498 renal, -64.8% (active) in the test with CCRF-CEM leukemia and -41.6% (active) in the test with MOLT-4 leukemia.

In the case of `Cc1ccc(S(=O)(=O)n2cc(C(=O)C(=O)Nc3ccncc3)c3ccccc32)cc1`, the growth in the test on HCT-15 colon was 24.9%; in the test on SNB-19 CNS, 45.7%; in the test with U251 CNS, 33.7%; in the test on PC-3 prostate, 55.1%; in the test on SK-MEL-5 melanoma, 11.2%; with UACC-62 melanoma it was 32.4%. The growth in the test with LOX IMVI melanoma was 45.2%; with SK-MEL-28 melanoma, 52%; in the test on EKVX NSCLC, 55.8%; in the test on SN12C renal, 39.8%; in the test with UO-31 renal it was 43.1%; in the test with TK-10 renal, 87.9%. Further, the growth with ACHN renal was 52.3%; in the test on CAKI-1 renal, 42.1%; in the test on A498 renal, 74.1%; with MOLT-4 leukemia it was 50.7%.

With `COc1ccc(Nc2[nH]n3c(=O)cc(-c4ccccc4)nc3c2C(=O)Nc2ccc(C)cc2)c(OC)c1`, the growth was 89.6% in the test with HCT-15 colon; 56.3% in the test on SNB-19 CNS; 60.3% in the test on U251 CNS; 98.4% in the test with SK-MEL-5 melanoma; 64% in the test on UACC-62 melanoma; 87% in the test on LOX IMVI melanoma. Further, the growth in the test on SK-MEL-28 melanoma is 95%; in the test with SK-MEL-2 melanoma, 103%; in the test with EKVX NSCLC it was 89.8%; with SN12C renal, 85.9%; in the test with UO-31 renal it was 74.7%; in the test on TK-10 renal, 108%. The growth in the test with ACHN renal is 88.5%; with CAKI-1 renal, 90.4%; with A498 renal it was 108%; in the test with CCRF-CEM leukemia, 66.5%; in the test with MOLT-4 leukemia it was 69.4%.
